Measured values: PubChem BioAssay AID774 (SRMLSC, 2007)
Screen size: about 65,000 compounds; about 15 (0.02%) were called active.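 The calls were made as follows: active = single-dose screening hits from any of four coupled enzyme assays that gave an IC50 when retested across doses; inconclusive = no clear call, values can overlap the other calls; inactive = the rest.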 The list is a sample of the results.

Test: NADH-endpoint coupling enzyme inhibition profiling – biochemical, MLSMR library, artefact control, profiling panel (AID 774);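 also: the DPM-DC format reads NADH fluorescence rather than 340 nm absorbance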
Settings: coupled PK/LDH NADH assays, four targets; at 10 µM; stronger effect = higher value

SMILES	inhibition
COc1cc(OC)cc(C(=O)Nc2ccc(-c3nc4ccccc4o3)c(O)c2)c1	9% (inactive)
CC1(C)C(=O)Nc2ccccc2N1C(=O)COC(=O)Cn1cnc2ccccc2c1=O	11% (inactive)
CC1CCCCC1NC(=O)CCS(=O)(=O)c1cccc2nonc12 (configuration not stated)	2% (inactive)
c1csc(CN2CCN(Cc3cccs3)C2c2cccs2)c1	5% (inactive)
O=C(CSc1nnc(Cc2ccccc2)n1-c1ccccc1)N1CCOCC1	5% (inactive)
CCc1c(O)nc(SCC(=O)N2CCCCC2)n(-c2ccccc2C)c1=O	11% (inactive)
O=C(NC1CCN(Cc2ccccc2)CC1)c1ccccc1F	1% (inactive)
Cc1ccc(NC(=O)c2cc(-c3ccc(C)o3)nc3ccccc23)nc1	5% (inactive)
CCOC(=O)C1CCN(C(=O)Cc2c(C(=O)O)[nH]c3ccccc23)CC1	1% (inactive)
Cc1ccn2cc(C(=O)NC3CCN(Cc4ccccc4)CC3)nc2c1	4% (inactive)
CC1Cc2ccccc2N1C(=O)CSc1nc2ccccc2o1 (configuration not stated)	4% (inactive)
COC(=O)CN(c1cccc(C(C)=O)c1)S(C)(=O)=O	6% (inactive)
C[N+](C)(C)CCOP(=O)([O-])OC[C@H](O)CO	2% (inactive)
COc1ccc(OC)c(C(=O)c2coc3ccc(OC)cc23)c1	0% (inactive)
Cc1cc(C)nc(NC2=NCC(=O)N2c2ccc(Cl)cc2)n1	2% (inactive)
Nc1ccc(-n2nncc2-c2ccco2)cc1	3% (inactive)
CCOC(=O)CSc1nnc(CNC(=O)c2ccco2)n1-c1ccc(F)cc1	5% (inactive)
CCOC(=O)C1C(=O)NC(N2CCN(c3ccccc3)CC2)=NC1c1ccco1 (configuration not stated)	7% (inactive)
O=C(O)C1CCCN1S(=O)(=O)c1ccc2c(c1)CCC2 (configuration not stated)	8% (inactive)
CNC(=O)n1ccc(C(=O)N2CCCCC2)n1	2% (inactive)
Cc1ccc(-c2ccc(=O)n(CC(=O)NCCCN3CCCCC3)n2)cc1	8% (inactive)
CN(Cc1ccccc1)c1nc2c(c(=O)[nH]c(=O)n2C)n1CCSc1nc2ccccc2[nH]1	4% (inactive)
COC(=O)C(C)N(C#N)c1nc(C)nc(C)n1 (configuration not stated)	9% (inactive)
CCOc1ccc(NC(=O)Nc2ccc(N(C)C(C)=O)cc2)cc1	4% (inactive)
CC(c1ccco1)N(C(=O)c1ccc(S(=O)(=O)N2CCCCC2)cc1)c1ccccn1 (configuration not stated)	1% (inactive)
Cc1ccc(-c2nc(COC(=O)c3c(C)noc3C)cs2)cc1	7% (inactive)

SMILES	inhibition
COc1ccc(OCc2cccc(C(=O)N3CCCC3)c2)cc1	9% (inactive)
CCOC(=O)N1CCN(C(=O)c2ccc(CN(c3ccc(C)c(C)c3)S(C)(=O)=O)cc2)CC1	2% (inactive)
CCOC(=O)N1CCN(C(=O)COc2ccc(Br)cc2)CC1	5% (inactive)
COc1ccccc1C(=O)N1CCN=C1SCc1cccnc1	2% (inactive)
Cn1c(=O)[nH]c(=O)c2c1nc(CN(Cc1ccccc1)Cc1ccccc1)n2CCN1CCOCC1	0% (inactive)
CCOC(=O)c1nnn(-c2nc(OC)nc(N(C)C)n2)c1-c1ccccc1	6% (inactive)
O=C(CSc1nc2ccccc2o1)N1CCN(c2ccc(Cl)cc2)CC1	3% (inactive)
CCOC(=O)N1CCN(C(=O)CN(C2CCCCC2)S(C)(=O)=O)CC1	3% (inactive)
O=C(C1CCN(CC2CCCCC2)CC1)N1CCCC1	17% (inactive)
O=C(CS(=O)(=O)c1cn(Cc2ccc(Cl)cc2)c2ccccc12)N1CCOCC1	1% (inactive)
CC1CN(c2cc(=O)n(-c3cccc(Br)c3)c(=O)[nH]2)CC(C)O1 (configuration not stated)	2% (inactive)
OC(COc1cccc(OCC(O)CN2CCCC2)c1)CN1CCCC1 (configuration not stated)	3% (inactive)
COc1ccc(C2CC(c3ccc(C)cc3)Nc3nc(N)nn32)cc1 (configuration not stated)	1% (inactive)
CCOc1ccc(-c2nnn(CC(=O)N3CCN(c4ccc(F)cc4)CC3)n2)cc1OCC	1% (inactive)
COc1ccccc1Cc1nc(-c2ccc(C)cc2)no1	1% (inactive)
Cc1cc(=O)[nH]c(=S)[nH]1	0% (inactive)
COc1ccccc1C1/C(=C(/O)c2ccc(OC(C)C)cc2)C(=O)C(=O)N1c1cc(C)on1 (configuration not stated)	5% (inactive)
OCCCNC(c1ccccc1)c1ccc(O)cc1 (configuration not stated)	6% (inactive)
Cc1cc(C(F)(F)F)nn1CC(=O)N1CCCC1	2% (inactive)
CCOC(=O)Cn1c(SC)nc2sc3c(c2c1=O)CC(C)(C)OC3	4% (inactive)
COCCNC(=O)c1ccccc1-c1nc(-c2ccccc2Cl)no1	4% (inactive)
Cc1nc(CNS(=O)(=O)c2cccnc2)cs1	5% (inactive)
Cc1cc(C)nc(N(C#N)CC(=O)Nc2ccccc2)n1	7% (inactive)
COc1ccc(-c2noc(CN(C)S(=O)(=O)c3ccc(C)cc3)n2)cc1	6% (inactive)
CN1CCN(S(=O)(=O)c2ccc(NC(=O)c3ccco3)cc2)CC1	2% (inactive)
CCOc1ccc(CN(Cc2ccco2)C(c2cccs2)c2nnnn2C(C)(C)C)cc1 (configuration not stated)	1% (inactive)

SMILES	inhibition
CCOC(=O)c1ccc(N2C(=O)CC(N3CC(C)OC(C)C3)C2=O)cc1 (configuration not stated)	3% (inactive)
CC(=O)Nc1ccc(S(=O)(=O)N2CCN(C3CCCCCCC3)CC2)cc1	6% (inactive)
CC(C)(C)c1ccc(C(=O)NCCC(=O)NCc2ccco2)cc1	6% (inactive)
CCSC1(SCC)N=C(N)C2(C#N)C(c3ccccc3)NC(C)=CC12C#N (configuration not stated)	1% (inactive)
COc1ccccc1-n1nnnc1S(=O)(=O)Cc1ccc(Cl)cc1	5% (inactive)
Cc1noc(C)c1S(=O)(=O)N(CC(=O)Nc1ccc2c(c1)OCCO2)c1ccc(C(C)C)cc1	8% (inactive)
CCCCOC(=O)c1[nH]c(C)c(C(=O)OC)c1C	1% (inactive)
CC(Oc1ccc(Cl)cc1)C(=O)Nc1ncccn1 (configuration not stated)	5% (inactive)
Cc1noc(C)c1CSc1nc2cc(S(=O)(=O)N3CCOCC3)ccc2o1	4% (inactive)
O=C1CCC(=O)N1CCOP1(=O)COc2ccccc2OC1	4% (inactive)
O=C(NCc1ccc2c(c1)OCO2)c1cc2c(s1)CS(=O)(=O)C2	6% (inactive)
CCCOP(=O)(c1ccc(N(C)C)cc1)C(O)c1cc(OC)c(OC)c(OC)c1 (configuration not stated)	2% (inactive)
CSc1nc(C)nc2c1c(=O)n(C)c(=O)n2C	5% (inactive)
Cc1nc(NCc2ccccc2)c(C(N)=O)c2c1COC(C)(C)C2	11% (inactive)
CCN(CC)CCNC(=O)C1c2ccccc2C(=O)N(C)C1c1cn(C)c2ccccc12 (configuration not stated)	6% (inactive)
CCOc1cc(C(=O)N2CCc3cc(OC)c(OC)cc3C2)ccc1OC(F)F	7% (inactive)
Cc1cc(N2CCCC2)n2nc(C)c(-c3ccccc3)c2n1	8% (inactive)
CSCCC(NC(N)=O)C(=O)N(C)CC(=O)Nc1ccc(C)cc1 (configuration not stated)	8% (inactive)
CC(NCCO)C(=O)C12CC3CC(CC(C3)C1)C2 (configuration not stated)	4% (inactive)
O=P(O)(CP(=O)(c1ccccc1)c1ccccc1)c1ccccc1	6% (inactive)
COC(=O)c1cc(NC(=O)CN2CCC(C(N)=O)(N3CCCCC3)CC2)cc(C(=O)OC)c1	4% (inactive)
ON=C1/C(=N\O)CC2(C/C1=N/O)OCCO2	2% (inactive)
CCc1ccccc1NC(=O)CSc1nnc([C@@H](NC(=O)OC(C)(C)C)C(C)CC)o1 (some centres not stated)	5% (inactive)
COc1ccc(-n2ncc3c(N4CCc5ccccc54)ncnc32)cc1	6% (inactive)
CCOc1ccc(S(=O)(=O)N(CC(=O)O)c2ccccc2)cc1	1% (inactive)
CCOc1cccc(NC(=O)CC#N)c1	6% (inactive)

SMILES	inhibition
COC(=O)c1sccc1NC(=O)c1csc2c1CCCC2	5% (inactive)
CCOC(=O)CNC(=O)CSc1nnc(COc2ccc(Cl)cc2)n1CC	8% (inactive)
N#Cc1ccc(OCCN2C(=O)NC3(CCSC3)C2=O)cc1 (configuration not stated)	14% (inactive)
CS(=O)(=O)N(Cc1nc2sc3c(c2c(=O)[nH]1)CCCC3)C1CCCCC1	3% (inactive)
CCn1nc(NC(=O)c2ccco2)c2cc3ccc(C)cc3nc21	9% (inactive)
N#CC(C(=O)c1ccc(S(=O)(=O)N2CCCCCC2)cc1)c1nc2ccccc2[nH]1 (configuration not stated)	8% (inactive)
CC(=O)N(Cc1cccs1)C1CCOC(C)(C)C1 (configuration not stated)	5% (inactive)
CCn1c(NCCc2ccc(OC)c(OC)c2)nc2c1c(=O)n(C)c(=O)n2C	7% (inactive)
Nc1nc(SCCOc2ccccc2)n[nH]1	1% (inactive)
N#C/C=C\Oc1ccc(Cl)cc1N	7% (inactive)
Cc1nnc(NC(=O)CSc2nccn2-c2cccc(C)c2C)s1	5% (inactive)
O=C(NCc1ccco1)c1cc2sccc2n1Cc1ccc(F)cc1	5% (inactive)
CCOc1ccc(-c2cn(S(=O)(=O)c3cccc4nsnc34)nc2N)cc1	5% (inactive)
O=C(CCn1c(=O)[nH]c2ccccc2c1=O)NCCCN1CCN(c2cccc(Cl)c2)CC1	1% (inactive)
CC1=CC(C)(C)N(C(=O)CSc2nccn2C)c2cc(C)ccc21	0% (inactive)
O=C(O)CCSc1nnc(-c2ccccc2)n1-c1ccccc1	4% (inactive)
CSc1nnc(CNC(=O)c2ccccc2)n1-c1ccc(F)cc1	0% (inactive)
CC(NC(=O)Nc1ccccc1)c1ccccc1 (configuration not stated)	10% (inactive)
CC(=O)c1cc(C#N)c(SCC(=O)C(C)(C)C)nc1C	1% (inactive)
COc1cccc(NC(=O)Nc2nnc(N3CCCCC3C)s2)c1 (configuration not stated)	7% (inactive)
CCCn1cc(SCC(N)=O)c2ccccc21	1% (inactive)
COc1ccc(S(=O)(=O)N2CCC(C(=O)N3CCc4ccccc4C3)CC2)cc1OC	2% (inactive)
CCOC(=O)N1CCC(O)(c2cc(C)c(C)cc2C)CC1	3% (inactive)
O=C(CNS(=O)(=O)c1ccc(Br)s1)NCc1ccc2c(c1)OCO2	5% (inactive)
